# FMDV antiviral: antivirals against foot and mouth disease virus; FMDV antiviral cell-based qHTS; Potency, µM (titrated, usually from 57.9 µM), hits mostly inhibitors; actives 1.2% (n = 410,000); AID 1159524; calls by dose curve; tested in HEK293T cells; also: read-out not given here; nearly all actives have a fitted effect of over 45% in size
# HCV inhibitor: HCV inhibition; Huh7.5.1 HCVcc-Cre infection, luciferase reporter, 44 h; Potency, µM (titrated, usually from 41.8 µM), hits mostly inhibitors; actives 3.4% (n = 340,000); AID 651820; active = well fitted inhibition curve with a large enough effect; inconclusive = small, poorly fitted or top-dose-only effect, or another doubt; inactive = no such curve, though single readings can be large or run the other way
#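 A cell-based infection assay in which seeded cells (1,000 per well) receive test compound after 4 h, are inoculated with HCVcc-Cre at approximately 0.5 moi, and are incubated 44 h before luminescence detection.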
# HCMV antiviral: inhibitors of human cytomegalovirus; actives 4.5% (n = 410,000); HFF cells, HCMV-luciferase reporter, 72 h; stronger effect = lower value; activity change, negative = inhibition, % at 57.5 µM; AID 1259415; in the data active = activity change below about -60%; inconclusive = no clear call, values can overlap the other calls; inactive = above about -39%
#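 After 16 h attachment at 37C, HFF cells received test compound and HCMV-luciferase (1 PFU/cell); reporter luminescence read 72 h later, data normalized against buffer-only and known inhibitor Salinomycin.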
# MARV entry inh: Marburg virus entry inhibition; Marburg virus pseudotyped entry inhibition, cell reporter; Potency, µM (series often up to 37.8 µM), most hits filed as inhibitors; actives 1.8% (n = 300,000); AID 540276; calls by dose curve; tested in HEK293 cells
# SARS PLpro yeast: inhibitors of SARS-CoV papain-like protease in yeast; S. cerevisiae expressing SARS-CoV PLpro, growth rescue; Potency, µM (highest dose often 32.9 µM), usual class: activators; actives 0.19% (n = 330,000); calls by dose curve; also: nearly all actives have a fitted effect of over 55% in size
# LASV entry inh: Lassa virus entry inhibition | Potency, µM (highest dose often 37.9 µM), most hits filed as inhibitors | actives 1.2% (n = 300,000) | Lassa virus pseudotype entry inhibition, cell reporter; calls by dose curve; tested in HEK293 cells; also: nearly all actives have a fitted effect of over 50% in size
# A number is an active result; – = inactive; ? = inconclusive; · = no result given. Only some compounds are listed: those with a hit (about 8% of all), similar ones and a draw of the others.
SMILES,FMDV antiviral,HCV inhibitor,HCMV antiviral,MARV entry inh,SARS PLpro yeast,LASV entry inh
C=CCOn1c(C)c(C(C)=O)c2c3nonc3ccc21,–,?,-80.6,–,–,–
CCOc1cc(/C=N/NC(N)=S)cc(Br)c1OCc1ccccc1C,–,11µM,·,?,–,?
Cc1ccc2[nH]c(CSc3nnc(NC(=O)c4ccccc4C)s3)cc(=O)c2c1,?,·,-74,·,·,–
COc1cccc(-c2nn(C)c3sc(C(=O)N4CCN(c5cccc(C(F)(F)F)c5)CC4)cc23)c1,–,·,–,–,·,–
C=CCN(CC=C)CC(O)Cn1c2ccccc2c2ccccc21 (stereo not given),·,–,–,8.2µM,–,?
CN(Cc1ccc(-n2cccn2)cc1)C(=O)c1cnn2c1NC(c1ccco1)CC2C(F)(F)F (stereo not given),25µM,11µM,–,?,–,?
COc1cc(C=NO)nc(-c2ccccn2)c1,–,?,-100.2,?,·,1.26µM
CC(=O)c1ccc(NC(=O)c2sc(-n3nc(C)c(CCC(C)C)c3C)nc2C)cc1,–,·,–,–,·,–
Nc1nc2ncc(CNc3ccc(C(=O)N[C@@H](CCC(=O)O)C(=O)O)cc3)nc2c(=O)[nH]1,–,–,·,·,–,·
Cc1ccc(-c2cn(S(=O)(=O)c3cccc4nsnc34)nc2N)cc1,?,?,–,?,·,–
CCOC(=O)C1(Cc2ccccc2Cl)CCN(Cc2csc(C(C)=O)c2)CC1,–,13µM,–,?,–,?
Cc1ccc(N2CCN(S(=O)(=O)c3ccc4oc(=O)c5ncn(C)c5c4c3)CC2)c(C)c1,–,·,–,·,·,–
CCSc1ncc(Cl)c(C(=O)Nc2ccc(S(=O)(=O)N3CCC(C)CC3)cc2)n1,?,·,?,?,·,–
Cc1cc(C(=O)OCC(=O)Nc2cc(S(=O)(=O)N(C)C)ccc2Cl)c2ccccc2n1,–,–,–,–,–,–
COc1ccc(OCC(=O)Nc2cccc(-c3nc4ccccc4o3)c2)cc1,–,10µM,–,–,–,–
C=CCc1ccc(OCC(O)CN2CCC(Cc3ccccc3)CC2)c(OC)c1 (stereo not given),–,6.3µM,–,?,–,13µM
Cc1ccc(OCC(O)CN2CCC(Cc3ccccc3)CC2)c(C)c1 (stereo not given),–,11µM,-77,·,–,·
COc1ccc([N+](=O)[O-])cc1NCC(=O)Nc1cc(S(=O)(=O)N2CCCCC2)ccc1C,–,11µM,-99,·,–,·
O=C(O)CC(c1cccc(Cl)c1)n1cccc1 (stereo not given),–,11µM,–,–,–,–
C=CCn1c(SCC(=O)N2CCOCC2)nc2scc(-c3ccco3)c2c1=O,–,?,·,–,–,10µM
CCOC(=O)c1c(C)[nH]c(C(=O)COC(=O)/C=C/c2ccc(OC(F)F)cc2)c1C,–,–,–,–,–,–
CC1(C)Cc2ccccc2C(NNC(=O)c2ccncc2)=N1,–,–,–,–,–,–
O=C(Nc1ccc(Oc2ccccc2)cc1)c1csc([C@@H]2C[C@H](O)[C@@H](CO)O2)n1,?,·,-91,·,·,·
Cc1nnc(-c2ccco2)c2cn(-c3cccc(Br)c3)nc12,22µM,?,–,–,–,?
CCN(CC)CCNC(=O)c1ccc2c(c1)NC(=O)C(CS(=O)(=O)Cc1ccc(F)cc1Cl)N2 (stereo not given),–,·,?,·,·,?
SMILES,FMDV antiviral,HCV inhibitor,HCMV antiviral,MARV entry inh,SARS PLpro yeast,LASV entry inh
COc1ccccc1N(CC(O)Cn1c2ccccc2c2ccccc21)S(=O)(=O)c1ccccc1 (stereo not given),–,?,–,?,–,25.9µM
CCCCc1nc2c(c3c1C[C@H](C)OC3)CN(S(=O)(=O)c1ccc(C)cc1)CC2,·,·,·,–,·,?
CCCc1cc(C(=O)Nc2c(C)nn(Cc3ccc(Cl)c(Cl)c3)c2C)no1,?,·,–,?,·,?
CCC[C@H]1[C@@H](NS(=O)(=O)c2ccccc2)CC[C@@]23CCCN2C(=O)CCC[C@@H]13,·,·,–,·,·,·
COCC(=O)N1c2nc(C(C)C)nn2C2(CCCCC2)[C@@H]2CCCC[C@@H]21,–,·,–,?,·,–
COc1cccc(NC(=O)Nc2ccncc2)c1,–,–,–,–,–,–
CCCC(=O)N1CCN(c2nc(CC(C)C)c3c(c2C#N)CCC3)CC1,?,?,?,?,–,13µM
CC(C)(C)C(=O)NC(=S)NNC(=O)c1ccc(-c2ccccc2)cc1,–,6.31µM,·,·,–,·
O=C(Cn1nnc(-c2ccc(F)cc2)n1)Nc1cccc(S(=O)(=O)N2CCCC2)c1,–,22µM,-60,·,–,·
CCN(CC)CCNc1cccc2sc3ccccc3c(=O)c12,?,·,–,·,·,·
COc1ccc(/C=C2/CCc3ccccc3C2=O)cc1OC,–,?,?,–,–,?
Cn1nnnc1SCCCNCc1cc(Cl)ccc1OCc1ccc(F)cc1,–,·,?,?,·,–
O=S(=O)(Nc1cccnc1)c1cccc(C(F)(F)F)c1,–,–,–,–,–,?
CN(C)CCCNC(=O)c1ccc(-c2nc(-c3ccc(Cl)cc3)cs2)cc1,–,10µM,–,?,–,?
COc1cccc(NS(=O)(=O)c2ccc3c(c2)N(C)C(=O)CC(=O)N3C)c1,–,·,–,–,·,–
Cc1nn(C)c(C)c1CNC(=O)c1cnn2c1NC(c1ccccc1)CC2C(F)(F)F (stereo not given),·,–,?,–,–,–
Cc1ccc(S(=O)(=O)c2cn(C)c3cc(N4CCCC(C)C4)c(F)cc3c2=O)c(C)c1 (stereo not given),–,·,–,·,·,–
COc1cc2c(cc1OC)C(COc1ccc3c(C)cc(=O)oc3c1)N(C(=O)Cc1ccc(F)cc1)CC2 (stereo not given),–,·,–,–,·,–
Cc1sc(NC(=O)c2ccco2)c(C(c2cccnc2)N2CCC(C)CC2)c1C (stereo not given),18µM,8.9µM,-93,?,–,21µM
COc1cccc(CN2C(=O)NC(C)(C3CCN(Cc4cc(F)cc(F)c4)CC3)C2=O)c1OC (stereo not given),–,·,·,·,·,·
COc1ccc(C(=O)N2CCn3c(nnc3C(=O)N3CCCCC3)C2)cc1,·,·,–,·,·,·
COc1ccc(NS(=O)(=O)c2ccc(N3CCOCC3)c(NC(=O)C(C)C)c2)cc1,–,–,?,?,–,–
CCN(c1ccccc1)S(=O)(=O)c1ccc(NC(=O)c2cc(=O)c3c(C)cc(C)cc3o2)cc1,–,·,–,–,·,–
O=C1C2=C(C(=O)c3ccccc31)[C@H]1O[C@](c3ccsc3)(Cc3ccccc31)O2,·,·,·,–,·,·
COc1ccc(NC(=O)CN(C)CC(=O)Nc2cccc(F)c2)cc1S(=O)(=O)N1CCCCC1,–,–,–,–,·,–
COc1ccc(Nc2nc3ccccc3nc2NS(=O)(=O)c2ccc(Cl)cc2)cc1OC,–,·,–,–,·,–
Cc1cc(NC(=O)CSc2nccn2-c2cccc(C)c2C)no1,–,11µM,–,?,–,?
Cc1cc(C)cc(OCC(=O)Nc2cccc(-c3nnc(-c4ccco4)o3)c2)c1,20µM,–,–,–,–,–
